In the library only some 0.41% were active in any assay of this set; here they are far more common.
GAA glycogen mod: qHTS Assay for Inhibitors and Activators of Human alpha-Glucosidase Cleavage of Glycogen. Lysosomal alpha-glucosidase (Homo sapiens), P10253. recombinant GAA, glycogen substrate, Amplex Red glucose oxidase fluorescence. Potency, µM (titrated, usually from 76.4 µM), usual class: inhibitors. hit rate 0.38% among 300,000. AID 2100, 2009;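 note: the screen sought inhibitors and activators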
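qHTS, 1536-well; enzyme 4 nM final; cpd up to 77 uM; substrate bovine liver glycogen 30 ug; 50 mM citrate/phosphate pH 5.0, 0.01% Tween-20; 37 C, 40 min; Amplex Red detection 45 min RT; Hill fit → AC50.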
GAA inhib: qHTS Assay for Inhibitors of Human alpha-Glucosidase as a Potential Chaperone Treatment of Pompe Disease. Potency, µM (top dose mostly 76.9 µM), usual class: inhibitors. hit rate 0.005% among 200,000. AID 1466, 2008. Lysosomal alpha-glucosidase (Homo sapiens), P10253. purified human GAA, 4-MU-alpha-glucoside fluorescence
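Activity normalized between no-enzyme (basal) and enzyme-only wells. Conditions: 4 nM human enzyme, 400 uM fluorogenic substrate, citrate/phosphate pH 5.0 with Tween-20, 20 min room temperature, compounds up to 77 uM.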
GLA inh pH 4.5: qHTS Assay for Inhibitors of Human alpha-Galactosidase at pH 4.5. 230,000 tested, under 10 active. purified enzyme, 4-MU-alpha-Gal fluorescence, pH 4.5. Alpha-galactosidase A (Homo sapiens), P06280. activity change, negative = inhibition, % at 105 µM
N370S GC: qHTS Assay for Inhibitors and Activators of N370S glucocerebrosidase as a Potential Chaperone Treatment of Gaucher Disease. Lysosomal acid glucosylceramidase (Homo sapiens), P04062. N370S GC spleen homogenate, 4MU-glucoside fluorescence. Potency, µM (top dose mostly 59.4 µM), actives largely listed as inhibitors. hit rate 0.092% among 330,000. AID 2101, 2009
GAA spleen mod: qHTS Assay for Inhibitors and Activators of Human alpha-Glucosidase From Spleen Homogenate. Potency, µM (series often up to 79.9 µM), actives largely listed as inhibitors. human spleen homogenate, 4-MU-alpha-glucoside fluorescence. hit rate 0.006% among 240,000
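Compounds were titrated against alpha-glucosidase in spleen homogenate at pH 5.0, with 1 mM 4-methylumbelliferyl substrate for 40 min at 37 C. Reactions were quenched with pH 10 NaOH/glycine and fluorescence measured.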
aGal spleen mod: qHTS Assay for Inhibitors and Activators of Human alpha-Galactosidase From Spleen Homogenate; Potency, µM (top dose mostly 80 µM), hits mostly inhibitors; Alpha-galactosidase A (Homo sapiens), P06280; hit rate 0.008% among 240,000; AID 2107, 2009; human spleen homogenate, 4MU-alpha-Gal fluorescence, 40 min
Target sequence (P06280 32-429 limits assumed): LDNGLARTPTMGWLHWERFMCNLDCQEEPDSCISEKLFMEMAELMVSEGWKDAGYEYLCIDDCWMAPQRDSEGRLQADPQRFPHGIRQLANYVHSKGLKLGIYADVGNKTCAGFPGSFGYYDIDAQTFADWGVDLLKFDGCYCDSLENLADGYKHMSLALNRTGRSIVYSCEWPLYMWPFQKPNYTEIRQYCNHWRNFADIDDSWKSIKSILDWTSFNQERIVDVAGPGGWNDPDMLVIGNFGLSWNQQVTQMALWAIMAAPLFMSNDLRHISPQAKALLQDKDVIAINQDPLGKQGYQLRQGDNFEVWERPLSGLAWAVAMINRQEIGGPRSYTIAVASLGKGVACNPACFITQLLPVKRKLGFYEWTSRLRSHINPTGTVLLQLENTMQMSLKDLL
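qHTS titration in buffer at pH 5.0. Alpha-galactosidase activity in spleen homogenate was measured via 4-methylumbelliferone release from 1 mM fluorogenic substrate after 40 min at 37C and a pH 10 stop. AC50 came from Hill fits of control-normalized data.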
A number is an active result; - = inactive; ? = inconclusive; . = not tested or not shown; ! = not confirmed by another sample; [ ] = remark or other dose. Calls come from the whole dose curve; as a rule, active = well fitted curve in the direction sought with a large enough effect; inconclusive = small, poorly fitted or top-dose-only effect, or another doubt; inactive = no such curve, though single readings can be large; an effect the other way counts as inactive or inconclusive.

SMILES	GAA glycogen mod	GAA inhib	GLA inh pH 4.5	N370S GC	GAA spleen mod	aGal spleen mod
CC[C@H](C)[C@H](NC(=O)[C@H](Cc1ccc(O)cc1)NC(=O)[C@@H](NC(=O)[C@H](CCCN=C(N)N)NC(=O)[C@@H](N)CC(=O)O)C(C)C)C(=O)N[C@@H](Cc1ccc(N)cc1)C(=O)N1CCC[C@H]1C(=O)N[C@@H](Cc1ccccc1)C(=O)O	.	.	.	-	-	-
Cc1nc(Nc2ccc(O)cc2)c2c3c(sc2n1)CCCC3	14µM	-	-	11.2µM	-	-
CC(=O)Nc1cc(C(C)C)c(O)c(C(C)C)c1	11µM	-	-	-	-	-
COc1cccc(CNC(=O)Nc2cccs2)c1	?	-	-	-	-	-
COc1ccc2c(c1)OC1(O)COc3cc(OC)c(OC)cc3C1=C2 (stereo unspecified)	.	.	-	-	-	-
COc1ccccc1NC(=S)N(CCCN1CCOCC1)Cc1cn(C)c2ccccc12	-	-	-	?	-	-
CCCc1cc(=O)[nH]c(Nc2ccc(O)cc2)n1	28µM	-	-	-	-	-
Cn1c(=O)c2c(nc(N/N=C/c3cccs3)n2C)n(C)c1=O	?	-	-	-	-	-
COc1cc(CNc2ccc3[nH]c(=O)[nH]c3c2)cc(Br)c1OCC(=O)NC(C)(C)C	14.1µM	-	-	.	-	-
CS[C@@H]1SC[C@H]2C(=O)N(C)C(C(C)C)C(=O)OC[C@@H](NC(=O)c3cnc4ccccc4n3)C(=O)N[C@@H](C)C(=O)N(C)[C@H]1C(=O)N(C)C(C(C)C)C(=O)OC[C@@H](NC(=O)c1cnc3ccccc3n1)C(=O)N[C@@H](C)C(=O)N2C (stereo partly specified)	.	.	.	-	-	-
CC[C@H](C)[C@H](N)C(=O)N[C@@H](CC(N)=O)C(=O)N1CCC[C@H]1C(=O)N[C@H](C(=O)N[C@@H](Cc1ccc(O)cc1)C(=O)N[C@@H](CCCN=C(N)N)C(=O)N[C@@H](CC(C)C)C(=O)N[C@@H](CCCN=C(N)N)C(=O)N[C@@H](Cc1ccc(O)cc1)C(N)=O)[C@@H](C)CC	.	.	.	-	-	-
COC(=O)c1cc(=O)c(O)c2c(O)c(O)ccc2c1	.	.	-	-	-	-
Cc1ccccc1OC1=NS(=O)(=O)c2ccccc21	-	?	-	-	-	-
CC(=O)Nc1ccc(Nc2nc(-c3ccccc3)nc3ccccc23)cc1	-	-	-	6.3µM	-	-
Cc1cc(Nc2ccc(Cl)cc2)nc(NCc2ccccc2)n1	-	-	-	22.4µM	-	-
COc1ccc2[nH]c(C(=O)O)c(NS(=O)(=O)c3ccc(OC)c(OC)c3)c2c1	3.98µM	-	-	-	-	-
CN(C)CC(O)Cn1c2ccc(Br)cc2c2cc(Br)ccc21 (stereo unspecified)	.	.	.	?	-	-
O=C(O)CC1=C(O)C(=O)N(c2ccccc2)C1c1ccccc1 (stereo unspecified)	?	-	-	-	-	-
Cc1cc(C)nc(NNC2=CC(=[N+]3CCCC3)CCC2)n1	2.24µM	-	-	-	-	-
Cc1ccc(-c2nc3ccccn3c2Nc2ccc3c(c2)OCCO3)o1	4.5µM	.	.	.	.	.
c1ccc2c(c1)OCCOCCOCCOCCO2	.	.	.	-	-	-
CC(=O)NC(=S)Nc1ccc(NC(=S)NC(=O)c2cccs2)cc1	-	.	.	-	.	.
COc1cc(C(C(=O)NC(C)(C)C)N(C(=O)CNC(=O)c2cccs2)c2ccc(C(C)C)cc2)cc(OC)c1OC (stereo unspecified)	-	-	-	-	-	-
COc1ccc(C2=Nn3c(nnc3-c3ccccc3OC)SC2)c(OC)c1	.	.	.	-	-	-
CCCCN1C[C@H](O)[C@@H](O)[C@H](O)[C@H]1CO	2.5µM	6.3µM	.	.	1.6µM	-
SMILES	GAA glycogen mod	GAA inhib	GLA inh pH 4.5	N370S GC	GAA spleen mod	aGal spleen mod
CN(C)c1ccc(-c2nc3ccccn3c2Nc2ccc3c(c2)OCCO3)cc1	17.8µM	.	.	.	.	.
Oc1ccccc1N=Cc1c(O)ccc2ccccc12	?	-	-	-	-	-
COc1ccc2c(/C=N/NS(=O)(=O)c3ccc(C)cc3)c[nH]c2c1	8.9µM	.	-	-	-	-
CCOc1ccccc1N1C(=O)CC(N(O)c2ccccc2)C1=O (stereo unspecified)	-	-	-	-	-	-
COc1cccc(/C=N/Nc2nc3ccccc3[nH]2)c1O	?	.	-	-	-	-
Oc1ccc(-c2csc(Nc3ncccn3)n2)cc1O	7.03µM	-	-	-	-	-
Cc1cc(C)cc(N(CC(=O)Nc2cccc(C)c2C)S(=O)(=O)c2c(C)[nH]c(=O)[nH]c2=O)c1	-	.	.	2.5µM	.	.
CC[C@H](C)[C@H](NC(=O)[C@H](CCC(=O)O)NC(=O)[C@@H](N)CO)C(=O)N[C@@H](CCC(N)=O)C(=O)N[C@@H](CC(C)C)C(=O)N[C@@H](CCSC)C(=O)N[C@@H](Cc1cnc[nH]1)C(=O)N[C@@H](CC(N)=O)C(=O)N[C@@H](CC(C)C)C(=O)NCC(=O)N[C@@H](CCCCN)C(=O)N[C@@H](Cc1cnc[nH]1)C(=O)N[C@@H](CC(C)C)C(=O)N[C@@H](CC(N)=O)C(=O)N[C@@H](CO)C(=O)N[C@@H](CCSC)C(=O)N[C@@H](CCC(=O)O)C(=O)N[C@@H](CCCNC(=N)N)C(=O)N[C@H](C(=O)N[C@@H](CCC(=O)O)C(=O)N[C@@H](Cc1c[nH]c2ccccc12)C(=O)N[C@@H](CC(C)C)C(=O)N[C@@H](CCCNC(=N)N)C(=O)N[C@@H](CCCCN)C(=O)N[C@@H](CCCCN)C(=O)N[C@@H](CC(C)C)C(=O)N[C@@H](CCC(N)=O)C(=O)N[C@@H](CC(=O)O)C(=O)N[C@H](C(=O)N[C@@H](Cc1cnc[nH]1)C(=O)N[C@@H](CC(N)=O)C(=O)N[C@@H](Cc1ccccc1)C(=O)O)C(C)C)C(C)C	.	.	.	-	-	-
Cc1ccc(S(=O)(=O)NNC(=O)C(=O)NNc2ccccn2)cc1	3.5µM	-	-	-	-	-
Cc1ccc2c(C(=O)CNc3nncs3)c(C)[nH]c2c1	28µM	-	-	-	-	-
C#CCOCCOCCOCCNc1nc(N2CCN(C(=O)CCCCCCCCCCNC(=O)[C@@H](CCSC)n3cc(CCO)nn3)CC2)nc(N2CCN(C(=O)CCCCCCCCCCNC(=O)[C@@H]([C@H](C)O)n3cc(C)nn3)CC2)n1	.	.	.	-	.	.
C/C=C\C1=CCCC1Nc1ncnc2ccc(-c3c(C)noc3C)cc12 (stereo unspecified)	.	.	.	-	-	-
Cc1ccc2oc(=O)c(/C=C(\O)c3cccs3)nc2c1	13µM	.	-	-	-	-
O=C(O)COCC(=O)N1CCN(C2c3ccccc3-c3ccccc32)CC1	-	.	-	-	-	-
CCOc1cc(/C=C2\SC(N)=NC2=O)ccc1O	10µM	.	.	-	.	.
NNc1nc(-c2ccccc2)cc(-c2ccccc2O)n1	11µM	-	-	-	-	-
Oc1ccc(Nc2nc(NCC3CCCO3)c3ccccc3n2)cc1 (stereo unspecified)	?	-	-	-	-	-
CCn1c(-c2ccccc2)csc1=Nc1ccc(O)cc1	13µM	-	-	-	.	-
COc1cccc(-n2cn[nH]c2=S)c1	-	-	-[21.1 µM]	-	-	-
C/C(=N\Nc1nc2ccccc2[nH]1)c1ccc2c(c1)OCCO2	50µM	-	-	-	-	-
COc1ccc(NCC(=O)Nc2ccc(Br)cc2F)c(OC)c1	39.8µM	-	-	-	-	-
COc1ccc(-c2cnnc(N/N=C/c3ccc(O)c(O)c3)n2)cc1	11.2µM	-	-	-	-	-
O=C(N/N=C/c1ccc(-c2ccccc2Cl)o1)c1ccccc1	-	-	-	-	-	-

Screening results from PubChem BioAssay.
